Results on twelve compounds are retold here after PubChem BioAssay.

Assay [1] relates to Human papillomavirus type 1a protein E7 (residues 44-93). In words: HPV1a E7 fragment binders on microarrays, primary screen, biochemical, small-molecule microarray, residues 44-93, 635 nm fluorescence (AID 1108).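 Further: E7 fragment applied at 1 µg/mL in TBST for 1 h at 4 C; score combines spot fluorescence with its signal to noise ratio.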 The note with it: small-molecule microarray binding, fluorescence 635 nm; higher = more signal.
Assay [2] can be described thus: modulators of HCV replicon luciferase signal, primary screen, HCV replication inhibitor project, Huh7 cells, luciferase reporter (AID 1109).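 Further: huh7 hepatoma cells harbouring a luciferase neomycin HCV replicon reporter; luciferase luminescence as measure of HCV replicon replication; test concentration not given here.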 The note with it: 48 h, higher = more signal. In general terms: Replicon systems follow genome replication, usually without infectious particles.
Assay [3] deals with Left-right determination factor 2 (Homo sapiens) (UniProt O00292). In words: LEFTY2 binders on small-molecule microarrays, primary screen, biochemical, small-molecule microarray, 635 nm fluorescence scan (AID 1110). The note with it: LEFTY2 binding, higher = more signal.
Sequence of Left-right determination factor 2 (Homo sapiens) (O00292 whole entry, looked up): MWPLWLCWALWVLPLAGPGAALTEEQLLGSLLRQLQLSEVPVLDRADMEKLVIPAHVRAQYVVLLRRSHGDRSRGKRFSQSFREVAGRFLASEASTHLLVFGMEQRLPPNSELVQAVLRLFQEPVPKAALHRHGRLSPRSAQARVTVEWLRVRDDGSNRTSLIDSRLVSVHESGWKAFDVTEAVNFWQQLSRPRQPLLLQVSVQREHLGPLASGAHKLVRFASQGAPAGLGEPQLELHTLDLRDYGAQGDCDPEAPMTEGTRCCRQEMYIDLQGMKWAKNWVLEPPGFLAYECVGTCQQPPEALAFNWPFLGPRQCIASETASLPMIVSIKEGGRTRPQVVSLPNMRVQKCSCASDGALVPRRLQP
The target of assay [4] is Calmodulin-1 (Homo sapiens) (UniProt P0DP23). In words: CALM1 binders on microarrays, EGTA buffer, profiling panel, biochemical, small-molecule microarray, Cy5-labelled CALM1 (AID 1111).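 Further: labelled calmodulin applied in Tris saline Tween buffer holding calcium plus EGTA and DTT.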 The note with it: Cy5-CALM1 binding fluorescence, higher = more signal.
Assay [5] has the same target. Description: calcium-bound CALM1 binders on microarrays, profiling panel, artefact control for SMM control-protein annotation, biochemical, small-molecule microarray, Cy5-labelled CALM1, plus calcium (AID 1112).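 Further: score merges spot fluorescence with signal to noise from triplicate slides.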 The note with it: Cy5-CALM1 binding fluorescence, higher = more signal.
Assay [6] is described as follows: small-molecule microarray binders of probe aWnt5a, primary screen, biochemical, biotinylated probe, 635/667 nm fluorescence (AID 1113).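 Further: score merges 667 nm fluorescence intensity with signal-to-noise per printed feature.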 The note with it: higher = more signal.
Assay [7] in a line: small-molecule microarray binders of probe aShh, primary screen, biochemical, biotinylated probe, 635/667 nm fluorescence (AID 1114).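 Further: probe is biotin-labelled aShh protein from a stem cell growth factor screen; measures binding of labelled protein to compounds printed on the slide; score merges feature fluorescence at 667 nm with signal-to-noise.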 The note with it: higher = more signal.
Assay [8] in a line: small-molecule microarray binders of probe aNog, primary screen, biochemical, biotinylated probe, 635/667 nm fluorescence (AID 1115).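 Further: probe is biotinylated aNog protein used at 0.15 µg/mL for 1 h at 4 C; z-score combines 667 nm fluorescence of each spot with its signal to noise.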 The note with it: higher = more signal.
In assay [9] the target is Torsin-1A-interacting protein 1 (Homo sapiens) (UniProt Q5JTV8). In words: LAP1 binders from COS7 cell lysate, primary screen, small-molecule microarray, 635/667 nm fluorescence (AID 1116). The note with it: COS7-hLAP1 lysate binding, 635 nm fluorescence, higher = more signal.
Sequence of Torsin-1A-interacting protein 1 (Homo sapiens) (Q5JTV8 whole entry, looked up): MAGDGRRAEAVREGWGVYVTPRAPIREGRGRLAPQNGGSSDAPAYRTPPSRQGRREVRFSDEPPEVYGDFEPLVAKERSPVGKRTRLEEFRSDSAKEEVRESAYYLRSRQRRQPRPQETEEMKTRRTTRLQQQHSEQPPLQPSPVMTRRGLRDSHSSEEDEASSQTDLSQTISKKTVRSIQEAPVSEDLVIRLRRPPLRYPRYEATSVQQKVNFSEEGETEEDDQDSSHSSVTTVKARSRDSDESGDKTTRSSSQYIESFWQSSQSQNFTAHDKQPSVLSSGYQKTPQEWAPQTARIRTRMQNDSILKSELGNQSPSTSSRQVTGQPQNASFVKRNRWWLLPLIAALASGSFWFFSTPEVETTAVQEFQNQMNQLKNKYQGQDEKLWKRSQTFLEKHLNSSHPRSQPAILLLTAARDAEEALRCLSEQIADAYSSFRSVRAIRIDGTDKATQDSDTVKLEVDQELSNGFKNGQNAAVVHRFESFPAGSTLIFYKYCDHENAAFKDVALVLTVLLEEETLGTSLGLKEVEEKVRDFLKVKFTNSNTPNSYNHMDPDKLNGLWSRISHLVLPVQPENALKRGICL
Assay [10] addresses Alpha-bungarotoxin (Bungarus multicinctus) (UniProt P60615). In words: alpha-bungarotoxin binders on microarray, profiling panel, artefact control for SMM control protein annotation, biochemical, small-molecule microarray, Alexa647 label, 635/667 nm fluorescence (AID 1117). The note with it: alpha-BTX-A647 binding fluorescence, higher = more signal.

Sequence of Alpha-bungarotoxin (Bungarus multicinctus) (P60615 whole entry, looked up): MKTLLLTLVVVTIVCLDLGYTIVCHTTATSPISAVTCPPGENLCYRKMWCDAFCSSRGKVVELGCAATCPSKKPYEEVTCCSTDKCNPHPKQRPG

For the compound `CCOC(=O)C[C@H]1[C@H](OC(=O)Cc2ccc3c(c2)OCO3)[C@@H](NC(=O)CC(C)C)c2cc(OCCCO)ccc2N1C(=O)c1ccccc1`, the composite z-score was 0.338 in [1]; 0.371 in assay [3]; -0.278 in assay [4]; -0.215 in assay [5]; -0.0478 in assay [6]; 0.081 in assay [7]. In addition, the figures for the composite z-score in assay [8], in assay [9] and in assay [10] were 0.161, 0.662 and 0.111, respectively. In addition, the z-score in assay [2] stood at 0.0689.

Turning to `Cc1ccc(S[C@]2(C(=O)NC(C)C)CC(=O)N(Cc3cc(C(F)(F)F)cc(C(F)(F)F)c3)[C@@H]2c2ccc(CO)cc2I)cc1`, the composite z-score is 0.785 in [1]; -0.832 in assay [3]; -0.502 in assay [4]; -0.384 in [5]; -0.132 in [6]; 0.0815 in assay [7]. The composite z-score in [8] is -0.036; in [9], -0.596; in assay [10] it was 0.57. The compound further came in with a z-score in assay [2] of -0.563.

`CCOC(=O)C1=CCC(c2cccc3ccccc23)N(S(=O)(=O)c2ccc(C)cc2)C1` (stereo not given): the composite z-score in [1] was determined as 1.09; in [3], 0.0938; in assay [4], 1.47; in [5], 0.509; in assay [6], 0.0763; in assay [7], 0.203. In addition, the values for the composite z-score in assay [8], in assay [9] and in assay [10] were 0.276, 0.871 and 1.3, respectively. This compound also had a z-score in [2] of -0.874.

On to `O=C1O[C@H](c2ccccc2)[C@H](c2ccccc2)N2[C@H]1[C@@H](C(=O)NC[C@H](O)c1ccccc1)[C@]1(C(=O)Nc3ccc(C#CC4(O)CCCCCC4)cc31)[C@H]2c1ccc(OCCO)cc1`, for which the composite z-score in assay [1] was 1.27; in [3], -0.12; in assay [4], 0.67; in [5], 0.623; in assay [6], -0.0276; in assay [7], -0.106. Moreover, the composite z-score in assay [8] was found to be 0.319; in assay [9], 0.933; in assay [10], 1.41. Besides, the z-score in assay [2] is -2.41.

Turning to `CC(C)CNC(=O)[C@@]1(C)c2ccccc2C(=O)N(Cc2ccc(OC(F)(F)F)cc2)[C@H]1c1ccc(CO)cc1`, the composite z-score in assay [1] was -1.2; in assay [3], -1.22; in [4], -0.381; in [5], 0.787; in assay [6], -0.147; in [7] it was -0.0769. Besides, the composite z-score in [8] is 0.264; in assay [9], 1.5; in assay [10], -0.36. In [2], the z-score came to 0.173.

As to `CCOC(=O)C[C@H]1[C@H](OC(=O)c2cc3ccccc3oc2=O)[C@@H](NC(=O)C2CCCCC2)c2cc(OCCCO)ccc2N1C(=O)c1ccc2ccccc2n1`, the composite z-score in assay [1] is 1.03; in [3] it was 0.4; in assay [4], 0.242; in assay [5], -0.137; in [6], -0.0721; in assay [7] it was 0.225. Moreover, the composite z-score was -0.188 in assay [8], 0.767 in assay [9] and 0.131 in assay [10]. Moreover, the z-score in assay [2] is -0.26.

Consider `COc1ccc([Si](C)(C)[C@@H]2[C@@H](CCO)O[C@]3(C(=O)N(Cc4ccccc4)c4ccccc43)[C@H]2C)cc1`, for which the composite z-score in assay [1] is 0.566; in assay [3], 0.224; in assay [4], 0.398; in assay [5], 0.49; in assay [6] it was -0.148; in assay [7] it was -0.217. Also, the results for the composite z-score in assay [8], in assay [9] and in assay [10] were 0.202, 0.526 and 0.124, respectively. The z-score in assay [2] is -1.84.

`COc1ccc([Si](C)(C)[C@H]2[C@H](CCO)O[C@@]3(C(=O)N(Cc4ccc(N5CCCCC5=O)cc4)c4ccccc43)[C@@H]2C)cc1`: the composite z-score was 0.247 in assay [1]; 0.139 in [3]; 1.49 in [4]; 1.02 in assay [5]; -0.116 in assay [6]; 0.0141 in [7]. Also, the composite z-score in assay [8] is 0.338; in [9], 0.643; in [10], 1.7. Besides, the z-score in assay [2] was -4.77.

On to `O=C(O)[C@@H]1Cc2c([nH]c3ccccc23)[C@@H](c2ccccc2)N1`, for which the composite z-score in assay [1] is 0.681; in [3], 0.414; in [4], -0.106; in [5], -0.568; in [6] it was -0.141; in assay [7] it was -0.124. The composite z-score was -0.013 in [8], 0.3 in assay [9] and 0.236 in [10]. The z-score in assay [2] is -0.161.

For `COc1cc2c(cc1OC)CN(C(=O)[C@H]1[C@@H]3C(=O)O[C@@H](c4ccccc4)[C@@H](c4ccccc4)N3[C@@H](c3ccc(O)cc3)[C@]13C(=O)Nc1ccc(C#CC4(O)CCCCCC4)cc13)CC2`, the composite z-score in [1] worked out at 1.4; in assay [3], 1.36; in assay [4], 2.21; in [5], 1.2; in assay [6], 0.808; in [7], 0.382. Also, the composite z-score in assay [8] was 2.35; in assay [9] it was 3.48; in assay [10], 2.79. This compound yielded a z-score in assay [2] of -1.47.

For `CCCN1C(=O)[C@@]2(CCS(=O)(=O)c3ccccc3)N=C(c3ccc(OCCCO)cc3)O[C@H]2c2ccccc21`, the composite z-score in [1] is 1.45; in assay [3] it was 0.224; in assay [4], 0.248; in assay [5], -0.598; in [6], -0.0721; in assay [7] it was -0.0234. Moreover, the composite z-score is -0.269 in assay [8], 0.307 in assay [9] and 1.01 in [10]. This compound also gave a z-score in [2] of -2.08.

With `COC(=O)[C@@]1(Cc2ccccc2)[C@H]2c3cc(C(=O)N4CCCC4)n(CCN4CNCC4=O)c3C[C@H]2CN1C(=O)c1ccccc1`, the composite z-score in assay [1] was 0.871; in assay [3], 0.172; in assay [4] it was 1.91; in [5], 0.265; in assay [6], -0.0519; in assay [7], -0.288. The composite z-score in [8] is -0.197; in [9] it was 0.911; in assay [10] it was 0.98. In [2], the z-score was -0.857.
